In the assay the target is Genome polyprotein (dengue virus type 2) (UniProt P29990).
Setting [1] is: Thailand/16681/1984, Concentration 25.0 uM, Number of replicates 1.0.

Among the data in ChEMBL document CHEMBL5606460, “ASAP - DENV-2 NS2B-NS3 protease fluorescence single point” (2024) are inhibition values, retold here.

One may read the inhibition as the change of the read-out against control, counted positive when it falls.

The structures appear in SMILES notation. The whole screen tested about 2,000 compounds, of which about 110 (5.5%) showed an effect of 50% or more. This is one part of a sample in which strong results are shown more often than they occur.

On to `Cc1cc(CO)c2cccc(Cc3cccc(C(=O)Nc4cc(O)[nH]n4)c3)c2n1`, for which the inhibition is, setting by setting: (Thailand/16681/1984, Concentration 49.95 uM, Number of replicates 2.0, Standard deviation 1.1139101860624252 %) 16.1%; (Thailand/16681/1984, Concentration 99.9 uM, Number of replicates 2.0, Standard deviation 0.5605490390974336 %) 35%.

As to `Cc1cc(CO)c2cccc(Cc3ccccc3NC(=O)Cc3cccc(CN)c3)c2n1`, the inhibition runs as follows: (Thailand/16681/1984, Concentration 49.95 uM, Number of replicates 2.0, Standard deviation 1.4858035354408357 %) -0.82%; (Thailand/16681/1984, Concentration 99.9 uM, Number of replicates 2.0, Standard deviation 1.2081673980721888 %) 5.26%.

`O=Cc1ccc(N2CCC(C(=O)NCc3ccc(C(F)(F)F)nc3)CC2)cc1`: the inhibition under setting [1] amounted to 14.9%.

Regarding `CC(C)(CO)NC(=O)c1cc(Cl)cc(OCc2ccccn2)c1`, the inhibition is -3.57% (Thailand/16681/1984, Concentration 49.5 uM, Number of replicates 2.0, Standard deviation 3.9117339361958243 %); -3.56% (Thailand/16681/1984, Concentration 99.01 uM, Number of replicates 2.0, Standard deviation 3.9139588683287148 %); -2.33% (Thailand/16681/1984, Concentration 198.0 uM, Number of replicates 2.0, Standard deviation 3.978479645326132 %).

As to `O=Cc1ccc(N2CCC(C(=O)N3CCS[C@H]3c3ccc([N+](=O)[O-])cc3)CC2)cc1`, under setting [1], the inhibition worked out at 10.8%.

In the case of `CNC(=O)c1cc(Cl)ccc1NS(=O)(=O)c1ccc(Cn2cncn2)cc1`, the inhibition is -1.89% (Thailand/16681/1984, Concentration 49.5 uM, Number of replicates 2.0, Standard deviation 0.7766096317793165 %); -0.333% (Thailand/16681/1984, Concentration 99.01 uM, Number of replicates 2.0, Standard deviation 1.2995063622910579 %); 2.7% (Thailand/16681/1984, Concentration 198.0 uM, Number of replicates 2.0, Standard deviation 1.6197418261994996 %).

Turning to `CS(=O)(=O)N1CCC(NC(=O)C2CCN(c3ccc(C=O)cc3)CC2)CC1`, the inhibition under setting [1] was 12%.

Turning to `O=Cc1ccc(N2CCC(C(=O)Nc3ncnc(Cl)c3Cl)CC2)cc1`, under setting [1], the inhibition is 10.5%.

Take `C=CCN(Cc1cccc(OC)c1)C(=O)C1CCN(c2ccc(C=O)cc2)CC1`: the inhibition under setting [1] was 13.3%.

In the case of `Cc1ccc(NC(=O)C2CCN(c3ccc(C=O)cc3)CC2)cc1I`, the inhibition under setting [1] worked out at 9.87%.

On to `Cc1cc(CO)c2cccc(Cc3ccccc3NC(=O)Cc3nnc(C)[nH]3)c2n1`, for which the inhibition reads like this: (Thailand/16681/1984, Concentration 49.95 uM, Number of replicates 2.0, Standard deviation 1.0489246346930539 %) 2.09%; (Thailand/16681/1984, Concentration 99.9 uM, Number of replicates 2.0, Standard deviation 0.8121374020252716 %) 10.7%.

As to `O=Cc1ccc(N2CCC(C(=O)NCc3ccc(-c4ccccn4)cc3)CC2)cc1`, under setting [1], the inhibition is 6.55%.

As for `CC(=O)N[C@@H](CCCN)C(=O)Nc1cccc2c(CO)cc(C)nc12`, the inhibition (Thailand/16681/1984, Concentration 99.9 uM, Number of replicates 2.0, Standard deviation 2.7664513641226787 %) came to 9.57%.

Take `CC(=O)N[C@@H](Cc1ccc(CN)cc1)C(=O)Nc1cccc2c(CO)cc(C)nc12`: the inhibition (Thailand/16681/1984, Concentration 49.95 uM, Number of replicates 2.0, Standard deviation 0.08390662036506401 %) came to 24.9% and the inhibition (Thailand/16681/1984, Concentration 99.9 uM, Number of replicates 2.0, Standard deviation 0.3339864632910001 %) worked out at 96.3%.

For the compound `CC(=O)N[C@@H](CCCN)C(=O)Nc1ccccc1Cc1cccc2c(CO)cc(C)nc12`, the inhibition by setting is: (Thailand/16681/1984, Concentration 49.95 uM, Number of replicates 2.0, Standard deviation 1.2344771467866291 %) -4.07%; (Thailand/16681/1984, Concentration 99.9 uM, Number of replicates 2.0, Standard deviation 0.6037374205287288 %) 4.36%.

In the case of `CC(=O)N[C@@H](Cc1ccc(O)cc1)C(=O)Nc1cccc2c(CO)cc(C)nc12`, the inhibition reads like this: (Thailand/16681/1984, Concentration 49.95 uM, Number of replicates 2.0, Standard deviation 2.4752459751189644 %) -9.17%; (Thailand/16681/1984, Concentration 99.9 uM, Number of replicates 2.0, Standard deviation 3.123465853915667 %) -9.54%.

Consider `CC(=O)N[C@@H](CCCCN)C(=O)Nc1ccccc1Cc1cccc2c(CO)cc(C)nc12`, for which the inhibition (Thailand/16681/1984, Concentration 49.95 uM, Number of replicates 2.0, Standard deviation 0.842601818478522 %) was -5.54% and the inhibition (Thailand/16681/1984, Concentration 99.9 uM, Number of replicates 2.0, Standard deviation 0.16339684106206548 %) is 1.8%.

Consider `CC(=O)N[C@@H](CCCCN)C(=O)Nc1cccc2c(CO)cc(C)nc12`, for which the inhibition is, setting by setting: (Thailand/16681/1984, Concentration 49.95 uM, Number of replicates 2.0, Standard deviation 0.7189645441339965 %) 35.5%; (Thailand/16681/1984, Concentration 99.9 uM, Number of replicates 2.0, Standard deviation 0.1513618084697797 %) 97.4%.

`Cn1cc(NC(=O)c2ccccc2C(F)(F)F)c(-c2ccc(F)nc2)n1`: the inhibition was -3.01% (Thailand/16681/1984, Concentration 49.5 uM, Number of replicates 2.0, Standard deviation 3.6499634215033607 %); -2.37% (Thailand/16681/1984, Concentration 99.01 uM, Number of replicates 2.0, Standard deviation 1.5811035342397435 %); -2.26% (Thailand/16681/1984, Concentration 198.0 uM, Number of replicates 2.0, Standard deviation 0.8634737807980869 %).

Consider `O=Cc1ccc(N2CCC(C(=O)Nc3c(Cl)cncc3Cl)CC2)cc1`, for which the inhibition under setting [1] stood at 12.4%.

For the compound `Cc1cc(CO)c2cccc(Cc3ccccc3C(=O)NC[C@H](C)O)c2n1`, the inhibition is -3.03% (Thailand/16681/1984, Concentration 49.95 uM, Number of replicates 2.0, Standard deviation 0.37872955767016525 %) and 0.577% (Thailand/16681/1984, Concentration 99.9 uM, Number of replicates 2.0, Standard deviation 0.20409716758521712 %).

Turning to `Cc1cc(CO)c2cccc(Cc3cccc(C(=O)NC[C@H](C)O)c3)c2n1`, the inhibition (Thailand/16681/1984, Concentration 49.95 uM, Number of replicates 2.0, Standard deviation 1.3417230059830858 %) is -6.96% and the inhibition (Thailand/16681/1984, Concentration 99.9 uM, Number of replicates 2.0, Standard deviation 0.8544771145149516 %) is -2.86%.

As to `Cc1cc(CO)c2cccc(Cc3ccccc3C(=O)NCC(=O)O)c2n1`, the inhibition (Thailand/16681/1984, Concentration 49.95 uM, Number of replicates 2.0, Standard deviation 0.8422599232434016 %) turned out to be 38.5% and the inhibition (Thailand/16681/1984, Concentration 99.9 uM, Number of replicates 2.0, Standard deviation 0.5627042603428867 %) was determined as 64.9%.

Consider `Cc1cc(CO)c2cccc(Cc3cccc(C(=O)NCC(N)=O)c3)c2n1`, for which the inhibition by setting is: (Thailand/16681/1984, Concentration 49.95 uM, Number of replicates 2.0, Standard deviation 0.5174294413229081 %) 2.44%; (Thailand/16681/1984, Concentration 99.9 uM, Number of replicates 2.0, Standard deviation 1.3216010889796208 %) 17.6%.
